The list is not random: actives were taken first. Their share in the collection is about 3.7%.
Ecoli rRNA inh – reduced GFP signal of wild-type E. coli, primary screen, bacterial rRNA inhibitor project, GFP/RFP fluorescence, OD600, single point | E. coli WT GFP vs humanized-ribosome RFP mutants, 24 h; active compounds read low; DMSO median 0, no signal -100 | GFP signal change (wild-type ribosome), % (no concentration beside the values) | 350,000 compounds, 1.6% hits;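 active = significant combined selectivity score with lowered wild-type GFP, culture density cut under 30%, mutant RFP and density less affected; inactive = any of these conditions unmet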
MITF TRPM1 HTS – activators of MITF-driven TRPM1 promoter reporter, primary screen, cell-based, SK-MEL-5, luciferase, single point | SK-MEL-5 TRPM1-promoter luciferase, 24 h; % of positive control, neutral wells = 0 | activation, % at 12.5 µM | 300,000 compounds, 0.75% hits | AID 588334, 2011;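 active = mean activation of at least 80% with every replicate also reaching 80%; inconclusive = mean reaches 80% but some replicate falls short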;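 note: 0% = neutral control wells and 100% = parthenolide positive control wells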
Wnt bcat act – Wnt/beta-catenin pathway activators, primary screen, cell-based, plate reader, single point. 300,000 compounds, 1.2% hits. Wnt/beta-catenin reporter cell assay, activator. activation, % at 9.35 µM; in the data active = activation above about 30%, passing the limit was not always enough; inconclusive = no clear call, values can overlap the other calls;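 note: 0% = neutral control wells and 100% = positive control wells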
esBAF inh – Bmi1 luciferase reporter increase in mESCs, primary screen, esBAF inhibitor project, mouse ES cells, Bmi1 luciferase knock-in, single point; 350,000 compounds, 2% hits; 24 h; 100% = twice the neutral-well signal; AID 602393, 2012; reporter increase, % at 12.5 µM; in the data active = activation above about 40%; inconclusive = no clear call, values can overlap the other calls;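 note: 0% = median of the plate's neutral control wells and 100% = double that signal; a rise in the Bmi1 reporter signal indicates esBAF inhibition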
MLL AF4-AF9 inh – inhibitors of AF4 peptide binding to AF9, primary screen, biochemical, AlphaScreen, biotin-AF4 peptide, FLAG-AF9, single point; inhibition, % at 10 µM; 350,000 compounds, 0.47% hits;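 active = every replicate reaching a set inhibition limit, whatever the replicate mean, cut at about 25% in these data; inconclusive = mean inhibition reaches that limit but some replicates miss it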;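 note: 0% = plate neutral control median and 100% = total signal loss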
Target sequence (P42568 whole entry, looked up): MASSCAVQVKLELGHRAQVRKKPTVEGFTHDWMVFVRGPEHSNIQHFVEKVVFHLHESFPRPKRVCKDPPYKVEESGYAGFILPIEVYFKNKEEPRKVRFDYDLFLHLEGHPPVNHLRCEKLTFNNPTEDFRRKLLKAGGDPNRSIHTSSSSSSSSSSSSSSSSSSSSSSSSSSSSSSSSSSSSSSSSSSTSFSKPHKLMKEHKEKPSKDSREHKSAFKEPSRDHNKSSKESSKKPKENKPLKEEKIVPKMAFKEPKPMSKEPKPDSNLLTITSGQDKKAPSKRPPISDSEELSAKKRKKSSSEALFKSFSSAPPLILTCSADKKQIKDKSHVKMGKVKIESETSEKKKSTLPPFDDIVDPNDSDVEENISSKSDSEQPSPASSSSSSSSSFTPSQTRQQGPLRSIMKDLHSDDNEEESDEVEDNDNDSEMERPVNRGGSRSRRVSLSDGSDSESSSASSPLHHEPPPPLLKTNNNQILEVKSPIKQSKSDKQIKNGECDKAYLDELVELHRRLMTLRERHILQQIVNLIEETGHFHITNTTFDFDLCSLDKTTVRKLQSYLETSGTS
* hit, by the source's call; ? = inconclusive; nt = no result given.

SMILES | Ecoli rRNA inh | MITF TRPM1 HTS | Wnt bcat act | esBAF inh | MLL AF4-AF9 inh
COc1ccc(N=C2C(=S)N(c3ccc(OC)cc3)C(=NS(=O)(=O)c3ccccc3)N2c2ccccc2)cc1 | -4 | 9 | 68* | nt | 1
O=C(Nc1ccc2c(c1)OCCO2)c1c(Cl)cccc1Cl | 2 | nt | 0 | 10 | 1
CN(C)C(=O)C[C@@H]1CC[C@H]2[C@@H](COc3ccc(NC(=O)Nc4cccc(Cl)c4)cc3C(=O)N2C)O1 | 0 | nt | nt | -4 | 0
Oc1ccc(-c2nc3ccccc3s2)c(O)c1 | -61 | 56 | 58* | nt | -15
CCC(NS(=O)(=O)c1cccs1)c1ccc(C)cc1 (stereo not drawn) | -20 | -7 | -4 | -1 | 2
O=C(O)c1cc([N+](=O)[O-])ccc1Nc1ccccc1 | -34* | 5 | 0 | nt | 28*
O=C(Nc1ccc2c(c1)OCCO2)N1CCN(Cc2ccccc2)CC1 | 4 | 59 | 25 | 55* | 1
CN1c2ccc(-c3cccc(C#N)c3)cc2[C@@H]2[C@@H](CCN2C(=O)NC2CCCCC2)[C@H]1CO | -8 | nt | nt | 0 | nt
CCc1nnc(NS(=O)(=O)c2ccc(N=Cc3c(C)[nH]n(-c4ccc(C)c(C)c4)c3=O)cc2)s1 | nt | 8 | -3 | 21 | nt
c1cncc(-c2nc3c(ccc4ccccc43)[nH]2)c1 | -36 | 13 | 13 | 52* | 6
O=C(Nc1ccccc1C(=O)N1CCN(Cc2ccccc2)CC1)c1ccc(F)cc1 | -4 | 4 | 0 | nt | 1
N#C/C(=C\Nc1ccc(Cl)cn1)S(=O)(=O)c1ccccc1 | -35* | -9 | 1 | -2 | -1
COc1ccc(N2CCN(C(=O)c3ccc(-c4nc5ccccc5s4)o3)CC2)cc1 | nt | 20 | 4 | 43* | 1
O=C(c1cccc(F)c1)N1CCN(S(=O)(=O)c2ccc(C(F)(F)F)cc2)CC1 | nt | -8 | nt | -4 | nt
O=c1cc(-c2ccc(O)cc2)oc2cc(O)cc(O)c12 | nt | 94* | 46* | ? | -1
CN1CCN(C(=O)c2cccc(-c3ccc4nccn4c3)c2)CC1 | 13 | nt | 2 | -6 | -1
Cc1nc(-c2cccc(NC(=O)C3CCCCC3)c2)cs1 | -40 | 2 | 1 | 2 | 4
Nc1c(-c2ccccc2)cnc2c(-c3ccccc3)cnn12 | 3 | nt | 12 | -55 | -1
CC(=O)c1ccc(N2CCN(S(=O)(=O)c3cc4c(cc3C)NC(=O)CO4)CC2)cc1 | 4 | -1 | -4 | -1 | -1
COc1ccc(C(=O)NN/C(=N/S(=O)(=O)c2ccc(C)cc2)c2ccccc2)cc1 | 9 | 129* | 43* | nt | 0
Cc1ccc(NC(=O)c2ccc(F)cc2)nc1 | 1 | 61 | 51* | nt | -1
O=C(Nc1ccccc1Cl)c1cc(C2CCCN(C(=O)c3ccc4c(c3)CCO4)C2)on1 (stereo not drawn) | -10 | nt | -4 | -10 | 3
COc1ccc(-n2c(C)c(C(C)=O)c3cc(OC(C)=O)ccc32)cc1 | -24* | nt | -2 | -3 | 0
CC(=O)c1cnn(-c2c(Cl)cc(Cl)cc2Cl)c1C | -22* | nt | -1 | nt | 0
CSc1nc2sc(-c3ccccc3)cc2c(=O)n1N | nt | 15 | nt | 57* | nt
SMILES | Ecoli rRNA inh | MITF TRPM1 HTS | Wnt bcat act | esBAF inh | MLL AF4-AF9 inh
CC1(c2cccc(Br)c2)NC(=O)N(CC(=O)Nc2ccc3c(c2)OCO3)C1=O (stereo not drawn) | -22* | 6 | 1 | -4 | 4
COc1cc(C(C)=O)ccc1OCc1cn(CC(=O)c2ccc(O)cc2)nn1 | 1 | 1 | -3 | -4 | -1
c1ccc(NCCc2ccccn2)cc1 | 5 | 49 | 17 | 46* | 0
Cc1ccc(C2=CC(C)(c3ccc(C)cc3)Nc3nc(C(F)(F)F)nn32)cc1 (stereo not drawn) | 2 | 19 | -6 | -2 | 1
Cc1c([N+](=O)[O-])c([N+](=O)[O-])nn1CC(=O)N1CCOCC1 | 25 | 6 | -2 | nt | -1
O=C(O)c1ccc(N/N=C/C2=Cc3ccccc3OC2)cc1 | -15 | 138* | 41* | 81* | 2
O=C(/C=C/c1ccccc1Cl)NCCc1ccccc1 | -26* | 87* | -2 | 55* | -1
COCCNC(=O)/C(C#N)=C/c1cc(C)n(-c2ccc(C)cc2)c1C | 3 | 43 | 19 | nt | 14
O=[N+]([O-])c1ccc(Cc2nnc(-c3ccc(F)cc3)o2)cc1 | 7 | ? | ? | nt | 3
CCCC(=O)Nc1nc2ccc3nc(C)sc3c2s1 | nt | 36 | nt | 41* | nt
CC1NC(=O)NC1CCCCCC(=O)NCCc1ccccc1 (stereo not drawn) | 16 | -4 | -1 | 7 | 77*
O=C(Cc1cccs1)NCc1cccc(CNC(=O)Cc2cccs2)c1 | 13 | 18 | -1 | -6 | 0
COCCn1c(SCC(=O)N2CCOCC2)nc2c(c1=O)SCC2 | 7 | -4 | -2 | 1 | -3
CC(=Nc1cccc(O)c1)c1sc2ccccc2c1O | 3 | 55 | 20 | 82* | -5
CCC(=O)c1ccc(OCc2ccc(C(=O)OC)o2)c(OC)c1 | nt | 8 | nt | 16 | nt
CCN(Cc1ccccc1)S(=O)(=O)c1cc(C(=O)c2c(N)n(C)c(=O)n(C)c2=O)ccc1OC | -37* | 6 | -1 | nt | 2
Cc1ccc(C(=O)N/C(=C/c2cccs2)C(=O)N2CCCCCC2)cc1 | nt | -2 | 3 | 13 | nt
CCCOC(=O)Nc1nc2ccccc2o1 | nt | 22 | 37* | 18 | nt
CN(Cc1cc2ccccc2[nH]c1=O)C(=O)COc1ccccc1 | 8 | -4 | 50* | nt | 0
Cn1cccc1C(=O)OCc1csc(-c2ccccc2)n1 | nt | 22 | 71* | nt | nt
COc1ccc(OC)c(Nc2nc(-c3cccs3)cs2)c1 | nt | 14 | 10 | 8 | nt
Cn1ccnc1C1CCCCN1Cc1nc(Cc2cccc(C(F)(F)F)c2)no1 (stereo not drawn) | -7 | -11 | -1 | -5 | 0
CNC(=O)CSc1nc(SC)ns1 | 5 | -9 | 10 | nt | -3
Cc1cc(N=Nc2c(O)c3ccccc3[nH]c2=O)ccc1N=Nc1ccc(C(=O)N(C)C)cc1 | 5 | 9 | 3 | 1 | 0
COCc1cn(CC[C@@H]2CC[C@H](NC(=O)Nc3ccc(F)cc3)[C@@H](CO)O2)nn1 | -1 | nt | nt | 0 | 0
CC(=O)N(C)C[C@@H]1OCc2ccccc2-c2c(n(C)c3ccccc23)C(=O)N([C@H](C)CO)C[C@@H]1C | -2 | nt | nt | -1 | -4
COc1ccccc1NC(=O)Cn1nnc(C(=O)Nc2ccccc2)c1N | nt | -13 | -1 | -3 | nt

High-throughput results deposited in PubChem by Broad Institute.
